Inconclusive results are not listed. A call without a number means that no potency is given here. Calls of active or inactive are those of the source. Unless noted, calls come from the whole dose curve; as a rule, active = well fitted curve in the direction sought with a large enough effect; inconclusive = small, poorly fitted or top-dose-only effect, or another doubt; inactive = no such curve, though single readings can be large; an effect the other way counts as inactive or inconclusive.
Key:
[1] = target: Ubiquitin carboxyl-terminal hydrolase 2 (Homo sapiens) (UniProt O75604); assay: qHTS Validation Assay for Inhibitors of Ubiquitin-specific Protease USP2a Using CHOP2 as the Reporter (AID 463106)
Summary of the method: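 Readout was coupled fluorescence (Ex 485/Em 531 nm), read 60 min after adding 25 nM final Ub-CHOP2 and 25 nM reporter substrate. Beforehand, 10 nM final USP2 core had 30 min at RT with compound in pH 8.0 buffer. Curves were fitted after normalization to NEM and flagged for artifacts using time-zero reads.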

[2] = target: Tumor susceptibility gene 101 protein (Homo sapiens) (UniProt Q99816); assay: qHTS Validation Assay for Iinhibitors of HIV-1 Budding by Blocking the Interaction of PTAP/TSG101 (AID 485342; calls by dose curve)
Summary of the method: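 Tsg101 binding domain (10 uM final) in pH 7.5 HEPES/NaCl/Tween 20/EDTA/TCEP buffer was mixed with pin-transferred compounds, then FITC-labeled PTAP peptide (50 nM final) was added; after 20 min at r.t., fluorescence polarization was read.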

[3] = target: Beta-2 adrenergic receptor (Homo sapiens) (UniProt P07550); assay: qHTS validation assay of beta-arrestin-biased ligands of beta2-adrenergic receptor (AID 485366)
Summary of the method: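 Agonist activity is measured as luciferase luminescence downstream of beta-arrestin recruitment to recombinant beta2-AR in Tango cells. Exposure lasts 18 hr at 37 degrees C, and curves are categorized by r2, response size and activity.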

[4] = target: Thioredoxin reductase 1, cytoplasmic (Rattus norvegicus) (UniProt O89049); assay: qHTS Assay for Substrates of Mammalian Selenoprotein Thioredoxin Reductase 1 (TrxR1) (AID 488772);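 note: series mostly up to about 57 µM; a drop in NADPH fluorescence below the no-compound background marks a TrxR1 substrate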
Summary of the method: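 In this dual-purpose format, potential substrates are identified from the first fluorescence read after selenite addition, not from the 8-minute delta. Rat enzyme is preincubated with NADPH and then with compound at ~22 deg C.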

[5] = target: Thioredoxin reductase 1, cytoplasmic (Rattus norvegicus) (UniProt O89049); assay: qHTS Assay for Inhibitors of Mammalian Selenoprotein Thioredoxin Reductase 1 (TrxR1) (AID 488773); conditions: Potency: inhibition; note: nearly all actives have a fitted effect of over 40% in size; note: potency is the fitted concentration of half-maximal effect
Summary of the method: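 Inhibition is scored from the loss of NADPH fluorescence between first and last reads of an 8-min kinetic run. Selenite (400 uM) was the substrate, added after 15 min compound preincubation at room temperature.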

[6] = Validation screen for small molecules that induce DNA re-replication in MCF 10A normal breast cells (AID 463097); note: nearly all actives have a fitted effect of over 60% in size; note: potency is the fitted concentration of half-maximal effect
Summary of the method: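 Readout: Hoechst nuclear fluorescence intensity, 405 ex / 500-530 em, by scanning plate imager; re-replication scored as increase in nuclei with elevated DNA content. Cells exposed to compound 48 hr, 37 C, 5% CO2 beforehand.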

[7] = qHTS Validation Assay to Find Inhibitors of Chronic Active B-Cell Receptor Signaling (AID 485345; active = well fitted curve in the direction sought with a large enough effect in the main read-out, with a control signal flat, not every such curve was filed as active)
Summary of the method: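 Read-out: ratio of filter-corrected green (IkappaBalpha fusion) to red (native) luciferase signal in doxycycline-induced TMD8 cells after 4 h at 37C. Titration spanned 46 uM–3 nM; Data were normalised to basal cells and 10 uM MG-132 wells.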

[8] = target: ATP-dependent 6-phosphofructokinase (Trypanosoma brucei brucei) (UniProt O15648); assay: qHTS Validation Assay to Find Inhibitors of T. brucei phosphofructokinase (AID 485368); note: potency is the fitted concentration of half-maximal effect
Summary of the method: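 Inhibition derived from concentration-response curves of luminescence, ranked by r2, response size and curve class; the underlying reaction used 1.25 nM PFK, 0.1 mM ATP and 0.5 mM F6P, 45 min, room temperature.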

[9] = Quantitative high throughput screen for delayed death inhibitors of the malarial parasite plastid, 96 hour incubation (AID 488745); note: nearly all actives have a fitted effect of over 70% in size; note: potency is the fitted concentration of half-maximal effect
Summary of the method: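 Luciferase-expressing P. falciparum, infected RBCs 2% Hct/0.1% parasitemia (final); 96 h cpd exposure, 37 C, 5% CO2; RPMI 1640 + 0.5% Albumax, bicarbonate, gentamycin. Readout: luminescence loss = growth inhibition.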

[10] = Quantitative high throughput screen for delayed death inhibitors of the malarial parasite plastid, 48 hour incubation (AID 488752); note: nearly all actives have a fitted effect of over 65% in size; note: potency is the fitted concentration of half-maximal effect
Summary of the method: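 Luciferase-expressing P. falciparum in RBCs, 2% Hct, 0.1% parasitemia final; RPMI 1640 + 0.5% Albumax; 48 h, 37 C, 5% CO2; luminescence readout, signal drop = growth inhibition.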

Sequence of Tumor susceptibility gene 101 protein (Homo sapiens) (Q99816 whole entry, looked up, the tested form may be a part): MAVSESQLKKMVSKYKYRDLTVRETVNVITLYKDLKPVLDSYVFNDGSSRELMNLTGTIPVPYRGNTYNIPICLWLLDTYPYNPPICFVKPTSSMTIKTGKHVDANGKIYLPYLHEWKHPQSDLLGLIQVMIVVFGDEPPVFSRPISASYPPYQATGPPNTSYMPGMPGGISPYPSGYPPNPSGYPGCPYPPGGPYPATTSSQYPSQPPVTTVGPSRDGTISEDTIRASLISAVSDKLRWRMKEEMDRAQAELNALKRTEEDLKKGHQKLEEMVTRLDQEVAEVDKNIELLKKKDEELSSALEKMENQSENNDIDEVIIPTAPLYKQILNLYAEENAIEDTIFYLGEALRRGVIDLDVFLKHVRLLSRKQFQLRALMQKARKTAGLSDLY
Sequence of Beta-2 adrenergic receptor (Homo sapiens) (P07550 whole entry, looked up): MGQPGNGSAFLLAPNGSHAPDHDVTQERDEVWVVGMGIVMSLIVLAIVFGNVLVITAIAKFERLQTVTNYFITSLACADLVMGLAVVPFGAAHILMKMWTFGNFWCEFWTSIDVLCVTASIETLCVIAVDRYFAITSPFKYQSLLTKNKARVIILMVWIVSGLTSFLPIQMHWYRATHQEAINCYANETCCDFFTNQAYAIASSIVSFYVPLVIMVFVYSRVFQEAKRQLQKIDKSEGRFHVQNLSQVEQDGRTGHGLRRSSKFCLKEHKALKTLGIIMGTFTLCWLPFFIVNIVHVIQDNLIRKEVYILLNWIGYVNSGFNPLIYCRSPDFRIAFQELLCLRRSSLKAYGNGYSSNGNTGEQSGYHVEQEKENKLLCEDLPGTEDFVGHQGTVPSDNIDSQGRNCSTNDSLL
Sequence of Ubiquitin carboxyl-terminal hydrolase 2 (Homo sapiens) (O75604 whole entry, looked up): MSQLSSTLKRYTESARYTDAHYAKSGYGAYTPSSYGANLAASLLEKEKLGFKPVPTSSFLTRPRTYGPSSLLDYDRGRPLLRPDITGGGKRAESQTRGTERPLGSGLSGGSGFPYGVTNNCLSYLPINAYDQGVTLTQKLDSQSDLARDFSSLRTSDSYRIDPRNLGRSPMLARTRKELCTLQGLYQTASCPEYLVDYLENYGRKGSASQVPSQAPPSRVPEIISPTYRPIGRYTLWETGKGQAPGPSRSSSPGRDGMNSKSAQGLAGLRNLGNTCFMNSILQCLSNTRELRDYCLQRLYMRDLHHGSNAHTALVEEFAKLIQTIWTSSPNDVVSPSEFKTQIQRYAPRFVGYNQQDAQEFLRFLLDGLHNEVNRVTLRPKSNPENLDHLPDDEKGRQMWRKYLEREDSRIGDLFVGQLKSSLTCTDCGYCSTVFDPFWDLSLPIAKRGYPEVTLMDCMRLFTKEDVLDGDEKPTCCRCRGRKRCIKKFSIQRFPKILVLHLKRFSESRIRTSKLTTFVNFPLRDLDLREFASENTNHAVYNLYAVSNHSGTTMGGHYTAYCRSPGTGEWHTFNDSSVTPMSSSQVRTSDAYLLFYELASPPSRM
Sequence of ATP-dependent 6-phosphofructokinase (Trypanosoma brucei brucei) (O15648 whole entry, looked up): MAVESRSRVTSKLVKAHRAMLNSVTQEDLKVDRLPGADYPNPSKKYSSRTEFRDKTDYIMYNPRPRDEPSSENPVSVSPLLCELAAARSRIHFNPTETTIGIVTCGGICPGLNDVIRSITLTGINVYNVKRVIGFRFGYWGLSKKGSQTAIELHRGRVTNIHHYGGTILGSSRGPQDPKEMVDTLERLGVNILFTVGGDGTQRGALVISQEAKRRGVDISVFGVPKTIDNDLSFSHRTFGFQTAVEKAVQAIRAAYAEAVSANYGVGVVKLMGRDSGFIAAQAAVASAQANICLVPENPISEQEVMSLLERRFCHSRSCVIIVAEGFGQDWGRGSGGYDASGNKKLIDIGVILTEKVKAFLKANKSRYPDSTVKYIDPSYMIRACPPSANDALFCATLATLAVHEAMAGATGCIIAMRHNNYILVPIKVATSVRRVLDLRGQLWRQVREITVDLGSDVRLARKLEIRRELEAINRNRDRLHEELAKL
Sequence of Thioredoxin reductase 1, cytoplasmic (Rattus norvegicus) (O89049 whole entry, looked up): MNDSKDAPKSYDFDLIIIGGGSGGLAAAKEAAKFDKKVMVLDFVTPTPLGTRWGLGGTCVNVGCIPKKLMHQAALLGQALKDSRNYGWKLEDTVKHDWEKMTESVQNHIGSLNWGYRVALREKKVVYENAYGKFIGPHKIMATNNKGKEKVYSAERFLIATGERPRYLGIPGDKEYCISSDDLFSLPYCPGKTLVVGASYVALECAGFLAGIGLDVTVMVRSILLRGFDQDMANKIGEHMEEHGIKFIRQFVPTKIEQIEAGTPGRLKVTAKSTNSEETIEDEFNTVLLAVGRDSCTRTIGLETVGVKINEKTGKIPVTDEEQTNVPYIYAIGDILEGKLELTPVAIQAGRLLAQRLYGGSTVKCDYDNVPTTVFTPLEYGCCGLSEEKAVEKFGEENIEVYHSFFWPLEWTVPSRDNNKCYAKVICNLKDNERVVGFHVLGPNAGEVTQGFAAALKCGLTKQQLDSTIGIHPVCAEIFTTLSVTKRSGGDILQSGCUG

SMILES	outcome [1]	outcome [2]	outcome [3]	outcome [4]	Potency [5]	Potency [6]	outcome [7]	Potency [8]	Potency [9]	Potency [10]
COc1cccc2c1[C@@H]1CN(CCCCn3c(=O)[nH]c4c(sc5ncc(-c6ccccc6)nc54)c3=O)C[C@@H]1CO2	inactive	inactive	inactive	inactive	inactive	–	–	–	–	–
Brc1ccc([C@H]2CN3CCSC3=N2)cc1	inactive	inactive	inactive	inactive	inactive	7.08 µM (active)	inactive	inactive	inactive	inactive
O=C1NC(=O)/C(=C/c2ccc3c(c2)OC(F)(F)O3)S1	inactive	inactive	inactive	inactive	inactive	–	–	inactive	–	–
Nc1ncnc2n[nH]c(Nc3ccc(F)cc3)c12	inactive	inactive	inactive	inactive	inactive	–	inactive	inactive	–	–
O=[N+]([O-])c1ccc(-c2nc(-c3ccc(F)cc3)c(-c3ccncc3)[nH]2)cc1	inactive	inactive	inactive	inactive	inactive	12.6 µM (active)	–	inactive	–	10.4 µM (active)
N[C@@H](Cn1ccc(=O)c(O)c1)C(=O)O	inactive	inactive	inactive	inactive	inactive	–	inactive	–	–	–
CN(C)c1cc2c(Nc3ccc4c(cnn4Cc4ccccc4)c3)ncnc2cn1	inactive	inactive	inactive	inactive	inactive	3.16 µM (active)	–	–	7.38 µM (active)	4.65 µM (active)
C[N+](C)(C)CCO	inactive	inactive	inactive	inactive	inactive	inactive	inactive	–	inactive	inactive
Cn1cnc2c(NCc3ccccc3)nc(NCCO)nc21	inactive	inactive	inactive	inactive	inactive	inactive	inactive	inactive	–	–
Cc1nn(-c2ccccc2)c(C)c1/C=N/N1CCN(Cc2ccccc2)CC1	inactive	inactive	inactive	inactive	inactive	–	–	inactive	–	–
CCN(CC)CCNC(=O)c1ccc(NS(C)(=O)=O)cc1	inactive	inactive	inactive	inactive	inactive	–	inactive	inactive	–	–
C[C@]12CCC(=O)C=C1CC[C@@H]1[C@@H]2[C@@H](O)C[C@@]2(C)[C@H]1CC[C@]2(O)C(=O)COC(=O)CCC(=O)O	–	–	–	–	–	inactive	–	–	inactive	inactive
NC(N)=NCCCCN=C(N)N	inactive	inactive	inactive	inactive	inactive	inactive	inactive	inactive	inactive	inactive
Clc1ccc2c(c1)N=C(N1CCNCC1)c1ccccc1N2	inactive	inactive	inactive	inactive	–	–	–	inactive	–	–
COC(=O)C1=CO[C@@H](O)[C@@H]2C(CO)=CC[C@H]12	inactive	inactive	inactive	–	inactive	–	inactive	inactive	–	–
O=C1NC(c2cccc([N+](=O)[O-])c2)=CCN1c1ccccc1O	inactive	inactive	inactive	inactive	inactive	inactive	inactive	–	–	inactive
COc1ccccc1N1CCN(CCN2C(=O)CC3(CCCC3)CC2=O)CC1	inactive	inactive	inactive	inactive	inactive	inactive	inactive	inactive	–	inactive
CC(C)N(CCC(=O)c1ccc2ccccc2c1)Cc1ccccc1	inactive	inactive	inactive	inactive	7.52 µM (active)	3.55 µM (active)	–	13.5 µM (active)	inactive	inactive
